# Screens: PubChem, National Center for Advancing Translational Sciences (NCATS)
# FLuc inh – Photinus pyralis luciferase inhibition; P08659; purified P. pyralis luciferase, luminescence, biochemical; Potency, µM (top dose mostly 115 µM), actives largely listed as inhibitors; actives 2.5% (n = 76,000); AID 1347043; note: nearly all actives have a fitted effect of over 65% in size
# Target sequence (P08659 whole entry, looked up): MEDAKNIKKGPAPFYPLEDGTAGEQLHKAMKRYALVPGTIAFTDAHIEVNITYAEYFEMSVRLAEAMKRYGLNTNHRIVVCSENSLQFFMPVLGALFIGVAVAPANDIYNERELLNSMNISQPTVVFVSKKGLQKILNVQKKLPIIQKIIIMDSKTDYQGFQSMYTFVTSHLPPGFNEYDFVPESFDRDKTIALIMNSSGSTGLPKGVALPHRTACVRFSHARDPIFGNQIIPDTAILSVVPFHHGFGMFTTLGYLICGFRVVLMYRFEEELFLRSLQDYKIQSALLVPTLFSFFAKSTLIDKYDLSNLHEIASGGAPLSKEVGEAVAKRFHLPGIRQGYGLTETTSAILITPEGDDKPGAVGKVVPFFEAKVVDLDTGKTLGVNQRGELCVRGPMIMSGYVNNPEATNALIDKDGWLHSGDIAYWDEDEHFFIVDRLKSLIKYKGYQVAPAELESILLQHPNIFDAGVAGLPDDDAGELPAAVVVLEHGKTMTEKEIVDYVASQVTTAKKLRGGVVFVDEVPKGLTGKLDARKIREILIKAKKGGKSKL
#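 Luminescence read by CCD imager after adding enzyme (10nM final) to wells holding compound, titrated in qHTS. Substrates 10uM each D-luciferin and ATP; buffer 50mM Tris acetate pH 7.5, 10mM Mg acetate, Tween-20, BSA.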
# hNpr1 antagonist – blocks ANP-stimulated signaling of human Npr1 receptor; Potency, µM (highest dose often 46.3 µM), actives largely listed as inhibitors; P16066; AID 1347048; HEK293 hNpr1 GloSensor cGMP, ANP-stimulated luminescence; actives 1.6% (n = 76,000); calls by dose curve; note: nearly all actives have a fitted effect of over 60% in size
#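 Compound pre-incubated 30 min at room temperature on GloSensor-loaded HEK293 cells stably carrying hNpr1 and the pGS-40F cGMP biosensor. Stimulation uses hNppA at 0.1 nM final; luminescence is taken at baseline and 20 min post-agonist.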
# NIH3T3 tox – NIH 3T3 cell cytotoxicity; actives 4.3% (n = 94,000); NIH 3T3 viability, CellTiter-Glo ATP luminescence, 48-72 h; Potency, µM (titrated, usually from 96.7 µM), hits mostly inhibitors; AID 1345082; note: nearly all actives have a fitted effect of over 55% in size
#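 Viability of NIH 3T3 cells after 48 or 72 hr compound treatment at 37 °C was assessed by CellTiter-Glo, with luminescence imaged following a 10 min room-temperature step.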
# HEK cytotox – kills HEK 293 cells; AID 1345083; Potency, µM (series often up to 115 µM), most hits filed as inhibitors; HEK 293 viability, ATP luminescence (CellTiter-Glo), 48-72 h; actives 6.6% (n = 94,000); note: nearly all actives have a fitted effect of over 60% in size
#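 Cells seeded first (HEK 293, 250 cells/well), then compound added by pintool. Incubation ran 48 or 72 hr at 37 degree Celsius. CellTiter-Glo was added and luminescence imaged after 10 min at room temperature.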
# Numbers stand for hits; – = inactive; ? = inconclusive; · = no result shown; ! = not active in a repeat. This is a sample that favours compounds with a hit; in the whole collection about 11% have one here. Unless noted, calls come from the whole dose curve; as a rule, active = well fitted curve in the direction sought with a large enough effect; inconclusive = small, poorly fitted or top-dose-only effect, or another doubt; inactive = no such curve, though single readings can be large; an effect the other way counts as inactive or inconclusive.
SMILES,FLuc inh,hNpr1 antagonist,NIH3T3 tox,HEK cytotox
CNC(=O)c1ccc2c(c1)OCCN(c1ccccc1)C2,–,–,–,?
CC1(C(=O)NC2CCOCC2)CCc2cnc(Nc3ccccc3)nc21 (centres undefined),–,–,?,100µM
CC(=O)N1CCCN(c2ccc3nnc(C4CC4)n3n2)CC1,·,·,–,–
Cc1oc(C(O)c2cncnc2)nc1C(=O)Nc1ccc(N2CCOCC2)cc1 (centres undefined),17.8µM,–,?,–
CC(C)NC(=O)NC[C@H]1O[C@@H]2C[C@@H](CC(=O)N3CCOCC3)O[C@@H]2[C@@H]1O,–,–,–,–
Cc1ccccc1C(=O)NC1CCN(c2ccc3nnc(C)n3n2)C1 (centres undefined),·,·,–,–
COCC(=O)N1CCC(N2C(=O)c3c(c(C)nn3-c3ccccc3)C2C)C1 (centres undefined),·,·,–,–
O=C(Cc1ccccc1F)N1CCN(c2cc(-c3ccc(Cl)cc3)[nH]n2)CC1,–,–,–,–
Cc1noc(C)c1-c1cc2c(cc(C)n2CCN(C)C)c(-c2ccccc2O)n1,–,–,32µM,45µM
CSc1cccc(NC(=O)O[C@@H]2CC[C@]3(C)C(CC[C@@H](O)[C@H]3CC(=O)NCc3ccccc3)[C@]2(C)CO)c1 (some centres undefined),–,–,39.8µM,35.5µM
COc1cccc(-c2ccc(NC(=O)C3CCCN3C(=O)CNC(C)=O)cc2)c1 (centres undefined),–,–,–,?
COc1ccc(C(=O)N2CCC(C(=O)N3CCCC3c3nc4ccncc4[nH]3)CC2)cc1 (centres undefined),·,·,–,–
O=C1COc2ccc(NCc3cccs3)nc2CN1Cc1ccc(C(F)(F)F)cc1,–,?,79µM,79µM
O=C(N[C@H]1CCN2C(=O)c3cc(-c4ccccc4)ccc3NC(=O)[C@H]12)c1cccs1,–,–,–,–
COC(=O)CNC(=O)C1CCN(c2nccc(Nc3ccccc3F)n2)CC1,·,·,–,–
O=C(NCc1cccs1)C1CCCN(c2nc3ncccc3o2)C1 (centres undefined),–,–,–,–
OC1(CNc2cc(C(F)(F)F)nc(N3CCCC3)n2)CCCNCC1 (centres undefined),–,–,–,?
CCN(CC)C(=O)c1cc2c(s1)CCC(C(=O)O)C2 (centres undefined),–,–,–,–
Cc1cccc(OC[C@H]2C[C@@H](NCc3cccc4c3OCO4)[C@H](O)[C@@H]2O)n1,–,–,–,–
Cc1cc(=O)n(CC(=O)N2CCN(c3ccc(F)cc3)CC2)c(-c2ccc(F)cc2)n1,–,–,–,–
CC1(C(=O)NCc2cccnc2)CCc2cnc(NCc3ccccc3)nc21 (centres undefined),–,–,35µM,–
Cn1ncc(N2CCCC(CC(=O)Nc3cccc(F)c3)C2)cc1=O (centres undefined),–,–,?,–
CCNC(=O)NC[C@@H]1C=C(C)[C@H](CC(=O)NCCN2CCOCC2)C[C@H]1C(C)C,–,–,–,–
O=C(NCc1ccccn1)c1cccc(OC2CCN(c3cnccn3)CC2)c1,–,?,?,44.7µM
CN1CCN(C(=O)c2ccc3nnc(Cc4ccc(Cl)cc4)n3c2)CC1,·,·,–,–
SMILES,FLuc inh,hNpr1 antagonist,NIH3T3 tox,HEK cytotox
CCN1CCCN(S(=O)(=O)c2cc(OC)ccc2OC)CC12CCOCC2,–,–,–,–
COc1cccc(CN2C(=O)OC3(CCN(C(=O)Cc4ccccn4)CC3)C2(C)c2cccnc2)c1 (centres undefined),–,–,35µM,–
COc1ccccc1-c1cnc2n[nH]c(-c3ccc(F)cc3C)c2n1,–,?,?,?
NC(=O)Cc1c[nH]c2ncc(-c3cccc(C(F)(F)F)c3)cc12,–,–,32µM,?
O=C(C1CCCC1)N1CC2(CCCN(Cc3c[nH]c4ccccc34)C2)Cc2ccccc21 (centres undefined),·,·,25µM,22µM
Cc1cccc(OCC2(CNS(=O)(=O)c3ccc(F)cc3)C[C@@H](O)[C@@H](O)C2)n1 (some centres undefined),–,–,–,–
O=C(NCc1ccccc1)c1nc2sccn2c1-c1ccc(C(F)(F)F)cc1,·,·,?,39.8µM
CCN(CC)C(=O)CCc1c(C)nn(-c2cccc(C)c2)c1Oc1ccc(F)cc1F,–,–,35µM,25µM
O=C(c1cccc(O)c1)N1CCCC(CCc2cccc(C(F)(F)F)c2)C1 (centres undefined),–,–,?,40µM
Cc1noc(-c2ccc(OC3CN(C(=O)Cc4ccccc4)C3)cc2)n1,–,–,–,?
O=C1Nc2ccccc2CN(C/C=C/c2ccccc2)C12CCNC2 (centres undefined),·,·,25µM,?
COc1ccc(-c2cc(N3CCCC(NC(=O)c4cccc(OC)c4OC)C3)n[nH]2)cc1 (centres undefined),?,–,?,?
O=C(NC1CCN(Cc2cccc(-c3ccc(F)c(F)c3)c2)CC1)c1ccc(F)cc1,·,·,40µM,40µM
Cn1ncc2c(C(=O)NCC3CC3)cc(-c3ccsc3)nc21,·,·,89µM,?
COc1ccc(-c2ccc3c(c2)C(=O)N2CC[C@H](NS(=O)(=O)c4cccs4)[C@H]2C(=O)N3)cc1,?,?,?,22µM
O=c1c2nc(NCc3ccccc3)ccc2ncn1Cc1ccccn1,–,–,79.4µM,?
Cc1ccc(CN2CCC3(CC2)CC(c2cccnc2)=NO3)cc1,–,–,?,79µM!
COCc1cc(=O)n(CC(=O)Nc2cccc(OC)c2)c(N2CCOCC2)n1,–,–,–,–
Cc1nn(-c2ccc(F)cc2)c(Oc2ccccc2F)c1CCC(=O)N(C)C(C)C,–,–,?,35µM
C1=C(c2cc(-c3ccncc3)cn3cncc23)CCOC1,–,–,25µM,100µM
O=C(Cc1c[nH]c2ncc(-c3ccccc3)cc12)NCCc1ccccc1,–,?,?,?
CC(=O)NCCNC(=O)c1ccc(-c2cccc(C(F)(F)F)c2)cc1,·,·,–,?
CC1(c2noc(C3(C)CCOCC3)n2)CCNCC1,–,–,–,–
CCNC(=O)N1CCC(Oc2ccccc2-c2nc(-c3cnccn3)no2)C1 (centres undefined),–,–,–,–
Cc1noc(C)c1CCCNC(=O)c1ccc(NC[C@H]2C[C@H]3C=C[C@H]2C32CC2)nc1,–,–,?,?
Cc1ccc(C2Cn3cnc(C(=O)N4CCC(C(=O)NCCCc5ccccc5)CC4)c3CO2)cc1 (centres undefined),32µM,–,–,–
O=C(CN1Cc2nc(Nc3ccc(C(F)(F)F)cc3)ccc2OCC1=O)N1CCCC1,–,–,50µM,79µM
Cc1ccc(CC(=O)N2CCCN(c3cc(-c4ccc(C)c(C)c4)[nH]n3)CC2)cc1,–,?,32µM,32µM
COc1ccc(CN2Cc3[nH]nc(-c4cccc(O)c4)c3CC2=O)cc1,–,–,10µM,?
